About 79,000 compounds went through this panel and 15% of them were active in at least one assay; those are over-represented in the sample as a whole. Unmarked numbers belong to inactive results. The source made the active and inactive calls. Cut-off read from the data, not from the text of the source: active = growth inhibition above about 70%; inactive = the rest.
Columns and labels:
[1] = NCI Yeast Anticancer Drug Screen. Data for the rad50 strain (AID 155);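 note: 0% = growth of vehicle-only cultures of the same strain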; details: S. cerevisiae rad50 strain growth inhibition; at 50.0 µM; stronger effect = higher value
Procedure, shortened: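 Inhibition values express reduced yeast growth in compound-treated cultures relative to vehicle-treated controls.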

[2] = NCI Yeast Anticancer Drug Screen. Data for the mec2-1 strain (AID 157); details: S. cerevisiae mec2-1 strain, at 50.0 µM, stronger effect = higher value
Procedure, shortened: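 Mutant yeast (mec2-1) grown with compound; growth inhibition relative to vehicle control reported.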

[3] = NCI Yeast Anticancer Drug Screen. Data for the sgs1 mgt1 strain (AID 161);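 note: 0% = growth of cultures given vehicle only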; details: S. cerevisiae sgs1 mgt1 strain, at 50.0 µM, stronger effect = higher value
Procedure, shortened: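 Percent growth inhibition was derived by comparing compound-exposed mutant yeast with vehicle-exposed cultures. The strain carries alterations in DNA damage repair.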

[4] = NCI Yeast Anticancer Drug Screen. Data for the cln2 rad14 strain (AID 165);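 note: 0% = growth equal to vehicle treated cultures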; details: S. cerevisiae cln2 rad14 strain, at 50.0 µM, stronger effect = higher value
Procedure, shortened: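 Readout is yeast growth inhibition versus vehicle-treated controls, using a strain with cln2 and rad14 alterations exposed to compound.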

[5] = NCI Yeast Anticancer Drug Screen. Data for the bub3 strain (AID 167); details: S. cerevisiae bub3 mutant strain, at 50.0 µM, stronger effect = higher value
Procedure, shortened: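 Steps: expose the mutant yeast strain to compound; grow alongside vehicle-treated cultures; measure growth; express inhibition against the vehicle cultures.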

[6] = NCI Yeast Anticancer Drug Screen. Data for the mlh1 rad18 strain (AID 175); details: S. cerevisiae mlh1 rad18 strain growth inhibition; at 50.0 µM; stronger effect = higher value
Procedure, shortened: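 Genetically defined yeast (DNA repair-deficient) exposed to compounds; growth inhibition determined relative to vehicle.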

| SMILES | growth inhibition [1] | growth inhibition [2] [%] | growth inhibition [3] | growth inhibition [4] [%] | growth inhibition [5] [%] | growth inhibition [6] |
| --- | --- | --- | --- | --- | --- | --- |
| O=C(O)CCCC1=C2CCC(=O)C=C2CCC1 | -15.8% | -24.6 | -10.3% | 0.2 | -20.6 | -10.1% |
| Cn1c(=O)c2c(nc(N3CCOCC3)n2CCCNCC(O)c2ccc(O)c(O)c2)n(C)c1=O (stereo unspecified) | -40.9% | 4.3 | -13.2% | -29.9 | -2.1 | -21.6% |
| CC1=NNC(=O)C1 | 4.65% | -0.4 | -8.1% | -14.8 | -3.2 | 2.9% |
| CC(C(=O)O)/C(=C\c1ccccc1)C(=O)O (stereo unspecified) | 16.6% | 7.25 | 21.6% | -17.5 | 12.6 | 11.4% |
| O=C(O)CN1C(=O)c2ccccc2C1=O | -8.75% | -15.7 | -5.5% | -25.7 | -27.6 | -20.3% |
| O=C(Nc1cc(S(=O)(=O)O)cc2cc(S(=O)(=O)O)c(N=Nc3cc(Nc4nc(Cl)nc(Nc5ccc(S(=O)(=O)O)cc5)n4)ccc3S(=O)(=O)O)c(O)c12)c1ccccc1 | 17.9% | -10.1 | 10.8% | 3.5 | 0.05 | 25.2% |
| O=C(COc1ccccc1)OC1CCCCC1C1CCCCC1 (stereo unspecified) | 13.2% | 13 | 4.05% | 21.5 | 2.6 | 14.2% |
| O=c1oc2ccccc2c(O)c1Oc1ccccc1 | -7.35% | 3.5 | -15.3% | -10.7 | -12.5 | -1.05% |
| CC1(C(O)(c2ccccc2)c2ccccc2)CC1(c1ccccc1)c1ccccc1 (stereo unspecified) | -21.4% | -2.4 | -10.9% | -8.05 | 1.3 | -2.3% |
| CCCOc1ccc(C(=O)O)cc1 | 10.8% | 7.85 | 6.3% | -2 | -14.8 | 4.15% |
| Cc1ccc(S(=O)(=O)/N=C/[N-][n+]2cccc(C)c2)cc1 | 3.6% | 8.8 | 4.4% | -14.6 | 0.45 | -4.2% |
| NC(Cc1cccnn1)C(=O)O (stereo unspecified) | -29.2% | -22.8 | -29.2% | -58.9 | -25.4 | -5.25% |
| COC(=O)c1cccc2c(N)c(N)cc(C(=O)OC)c12 | 17.5% | 18.2 | 24.8% | 28.2 | 9.3 | 31.4% |
| CC(=O)c1ccc(N=C2c3ccccc3CN2c2ccc(C(C)=O)cc2)cc1 | 11.8% | -13.6 | -6.75% | -10.6 | -5.25 | 4.5% |
| CCN(CC)C1(C(F)C(F)(F)F)OCC2(CO1)COC(C(F)C(F)(F)F)(N(CC)CC)OC2 (stereo unspecified) | -10.1% | -13.4 | -0.4% | 2.3 | 0.8 | 6.6% |
| CCOc1ccc(/C=C2\N=C(c3ccc([N+](=O)[O-])cc3)OC2=O)cc1 | 11.2% | 19.8 | 3% | 3.45 | 15.6 | 8.15% |
| CN(C)C=Nc1ccc([N+](=O)[O-])cc1 | -7.7% | -2.65 | -1.25% | -12.8 | -0.6 | -5.3% |
| CC(C)CC(NC(=O)COc1cc(Cl)ccc1Cl)C(=O)O (stereo unspecified) | -4.3% | 19.2 | 6.3% | -18.6 | -3.25 | -40.4% |
| CC(=O)C(N=Nc1ccc(S(=O)(=O)NC2NCCC(C)N2)cc1)C(=O)Nc1ccccc1C (stereo unspecified) | 55.1% | 15.8 | 48% | 25.6 | 0.7 | 42.5% |
| CC(=O)Nc1ccc(S(=O)(=O)/C(=C\c2ccc(Cl)o2)c2ccc([N+](=O)[O-])o2)cc1 | 90.1% (active) | 56.8 | 92.9% (active) | 57.5 | 61.4 | 92.7% (active) |
| Nc1ccc(Br)c(N)c1 | -0.95% | -3.65 | -5.35% | -16.9 | -21.6 | -24.9% |
